# In the library only some 1.3% were active in any assay of this set; here they are far more common.
# LmPK inh: blocks Leishmania mexicana pyruvate kinase activity; Potency, µM (series often up to 57.5 µM), hits mostly inhibitors; hit rate 0.37% among 290,000; Q27686; purified LmPK, Kinase-Glo ATP luminescence, 1 h
# Target sequence (Q27686 whole entry, looked up): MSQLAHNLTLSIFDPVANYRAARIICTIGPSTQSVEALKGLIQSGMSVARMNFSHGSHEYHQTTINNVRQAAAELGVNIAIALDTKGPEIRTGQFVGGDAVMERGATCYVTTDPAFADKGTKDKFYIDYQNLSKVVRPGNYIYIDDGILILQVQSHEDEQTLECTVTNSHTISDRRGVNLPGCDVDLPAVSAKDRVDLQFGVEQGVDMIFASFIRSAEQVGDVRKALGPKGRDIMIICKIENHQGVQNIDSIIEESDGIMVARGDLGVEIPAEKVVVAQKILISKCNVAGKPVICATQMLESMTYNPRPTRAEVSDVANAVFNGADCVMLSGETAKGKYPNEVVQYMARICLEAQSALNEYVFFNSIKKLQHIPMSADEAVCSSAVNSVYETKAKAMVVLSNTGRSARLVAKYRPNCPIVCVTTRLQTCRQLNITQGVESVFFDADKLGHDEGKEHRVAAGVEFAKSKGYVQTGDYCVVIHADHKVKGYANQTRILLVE
#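 0.1 nM LmPK, 0.5 mM PEP, 0.1 mM ADP; 50 mM imidazole pH 7.2, 7 mM MgCl2, 50 mM KCl; 1 h RT. Kinase-Glo luminescence readout, normalized to no-enzyme (full inhibition) and uninhibited wells.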
# VACV Venus inh: inhibitors of vaccinia virus (Venus reporter); Potency, µM (titrated, usually from 36.5 µM), most hits filed as inhibitors; AID 720580; Vaccinia virus Venus reporter expression, fluorescence; hit rate 0.46% among 330,000; calls by dose curve; tested in A549 cells; also: nearly all actives have a fitted effect of over 30% in size
# AMA1 RON2 block: inhibitors of Plasmodium falciparum AMA1-RON2 interaction. Potency, µM (doses to about 58.2 µM), most hits filed as inhibitors. AlphaScreen AMA1-biotinylated RON2 peptide binding. hit rate 0.2% among 360,000; also: nearly all actives have a fitted effect of over 45% in size
#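 AMA1 (3D7) with his tag at 25 nM final met compounds first, then biotinylated RON2 peptide at 25 nM; detection used donor plus acceptor beads, 10 µg/mL apiece, read by AlphaScreen after 30 min at room temperature.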
# VACV mCherry inh: vaccinia inhibition (mCherry reporter); Vaccinia virus mCherry reporter infection, fluorescence; Potency, µM (top dose mostly 36.5 µM), actives largely listed as inhibitors; hit rate 0.63% among 310,000; calls by dose curve; tested in A549 cells; also: nearly all actives have a fitted effect of over 35% in size
# RE007 growth inh: less growth of the S. pombe RE007 Vpr strain. hit rate 0.21% among 360,000. Potency, µM (doses to about 92.2 µM), hits mostly inhibitors. S. pombe RE007 Vpr strain, BacTiter-Glo ATP luminescence, 24 h; active = well fitted falling curve with a large enough effect; inconclusive = small, poorly fitted or top-dose-only effect; inactive = no such curve, though single readings can be large or run the other way; also: nearly all actives have a fitted effect of over 50% in size
#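 Fission yeast strain RE007, carrying one chromosomally integrated HIV-1 vpr copy, was seeded at OD 0.01 in PMG+AL medium with 23 nL pinned compound. After 24 h at 30 °C and 99% humidity, viability was read by BacTiter-Glo luminescence.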
# TbPYK inhibitor: blocks Trypanosoma brucei pyruvate kinase; TbPYK enzyme, Kinase-Glo Plus ATP luminescence, 45 min; Q57TT1; Potency, µM (highest dose often 76.8 µM), hits mostly inhibitors; hit rate 0.12% among 410,000; AID 624173; also: nearly all actives have a fitted effect of over 50% in size
#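 In this concentration-response screen, enzyme-free wells defined baseline while DMSO plates tracked drift. Each reaction combined TbPYK, substrate, compound and 130 uM ADP for 45 min at room temperature. Kinase-Glo Plus luminescence gave the signal.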
# Numbers stand for hits; n = inactive; u = inconclusive; x = not tested or not shown; ! = a repeat was not active; [ ] = remark or other dose. Unless noted, calls follow the shape of the dose curve; as a rule, active = well fitted curve in the direction sought with a large enough effect; inconclusive = small, poorly fitted or top-dose-only effect, or another doubt; inactive = no such curve, though single readings can be large; an effect the other way counts as inactive or inconclusive.
SMILES,LmPK inh,VACV Venus inh,AMA1 RON2 block,VACV mCherry inh,RE007 growth inh,TbPYK inhibitor
CCN1/C(=C/c2ccc3cc(C)ccc3[n+]2C)Sc2ccc3sccc3c21,n,x,n,x,n,n
O=c1/c(=C\c2cc([N+](=O)[O-])cc([N+](=O)[O-])c2O)sc2nc3ccccc3n12,n,n,n,n,n,28µM
Cc1cccc(NC(=O)c2onc3c2CCCC3)n1,13µM,n,n,n,22µM,u
CN1Cc2c(N3CCOCC3)nc3sc(C#N)c(N)c3c2CC1(C)C,n,n,n,n,n,n
COc1ccccc1N(C(=O)CCl)c1cn(C(C)=O)c2ccccc12,n,x,n,x,n,n
COc1cccc2nc3c(C(=O)NCCN(C)C)cccc3cc12,x,4.5µM,n,3.5µM,n,n
O=C1[C@@H]2[C@@H](CN3CN(c4ccccc4)N=C(c4ccccc4)[C@@]23c2ccccc2)C(=O)N1c1ccccc1,x,n,n,n,39.8µM,n
Cc1ccsc1/C=N/Nc1nc(=O)[nH]nc1C,u,n,n,u,12.6µM,u
CCO[C@H]1[C@H](NC(=O)c2cccnc2)c2ccccc2C12CCN(C(=O)c1ccoc1)CC2,x,n,x,n,x,x
CC(=O)Oc1cc2cccc(OC(C)=O)c(=O)c2c(OC(C)=O)c1OC(C)=O,n,n,1.78µM,n,u,n
N#CC(=C1C=C(Br)C(=NO)C=C1Cl)c1cccc2ccccc12,x,u,14µM,u,n,n
Cn1c(=O)c(=O)n(C)c2cc(N3CCOCC3)c(NS(=O)(=O)c3ccc(F)c(Cl)c3)cc21,n,u,n,11.2µM,n,n
O=C1C=C(c2ccccc2)CC(c2cccs2)C1n1cnc([N+](=O)[O-])c1 (centres undefined),n,n,n,x,n,n
Cc1cccc2cc(CN(CC3CCCO3)C(=O)c3ccccc3F)c(N(C)C)nc12 (centres undefined),x,n,x,n,x,x
CCCCN1C(=O)/C(=C/C=C2\SCCN2C)SC1=S,n,n,10µM,n,n,n
O=C(Oc1c(CN2CCOCC2)cc(Cl)c2cccnc12)c1ccccc1,n,u,n,u,n,n
COc1ccc(-c2nc3cc(F)ccc3cc2CN(C(=O)c2cccs2)C2CC2)cc1,x,n,x,n,x,x
O=C(Nc1ccccn1)c1cc2ccccc2o1,10µM,n,n,n,u,u
CC(C)(C)NC(=O)NC(=O)CN1CCN(c2ccc(O)cc2)CC1,12.6µM,n,n,n,n,u
CCOc1cc(CNc2ccc(N3CCOCC3)cc2)cc(Br)c1OCC,n,n,14.1µM,n,n,n
CN(C)c1ccc(/C=C/C=C2/SC(=S)N(c3ccccc3)C2=O)cc1,12.6µM,n,2.51µM,n,n,u
CCCCCCOc1ccc(CC(=O)O)cc1,x,n,x,n,x,x
Nc1ccccc1C#CC(=O)c1ccccc1,n,22µM,n,u,x,n
S=C(NNc1ccc2ccccc2c1)NC1CCCCC1,n,n,16µM,n,n,n
CC(=O)Nc1ccc(C(=O)N2CCCC(n3cc(C(=O)NCC(C)C)nn3)C2)cc1 (centres undefined),x,n,x,n,x,x
SMILES,LmPK inh,VACV Venus inh,AMA1 RON2 block,VACV mCherry inh,RE007 growth inh,TbPYK inhibitor
Nc1cc2sc(-c3ccc(C(=O)O)cc3)nc2cc1Cl,15.8µM,n,n,n,u,u
COc1ccccc1C1N=C(Nc2nc3ccccc3o2)NC2=C1C(=O)CC(C)(C)C2 (centres undefined),x,n,x,n,x,x
C=C(C)COc1ccc(-c2[nH]ncc2Oc2ccc(OC)cc2)c(O)c1,n,u,n,14µM,u,n
Cc1oc(-c2ccccc2F)nc1CS(=O)CC(=O)NC(C)C (centres undefined),x,n,x,n,x,n
O=C(NCCc1nnc2n1CCN(Cc1ccc3c(c1)CCO3)CC2)c1ccco1,x,n,x,n,x,x
O=C(c1cnsn1)N1CCOc2ccc(C(O)C(c3ccccc3)c3ccccc3)cc2C1 (centres undefined),x,n,x,n,x,x
Cc1ccc(/C=C/c2nc3ccccc3[nH]2)o1,16µM,n,n,n,n,u
COCCS(=O)(=O)N(Cc1ccc(Br)cc1)[C@@H](C)C(=O)OC,x,7.1µM,n,u,n,n
CCOC(=O)Nc1ccc(NCc2ccc(F)cc2)nc1N,x,n,n,n,n,32µM!
CCOC(=O)COc1ccccc1/C=C\[N+](=O)[O-],n,u,n,u,32µM,u
CCOc1cc(CNc2ccc(N3CCCC3)cc2)cc(Cl)c1OC,n,n,20µM,n,u,u
CCN(CC)CCOC(=O)C(Cc1ccco1)Cc1cccc2ccccc12 (centres undefined),x,n,25µM,n,n,n
COC(=O)c1c(NC(=O)c2ccc(OC(C)C)cc2)sc2c1CC(C)(C)NC2(C)C,n,18µM,n,u,n,n
CCCCCC(=O)Nc1cccc(C2=NOC3(C2)C[C@@H](C(N)=O)N(C(=O)CC(c2ccccc2)c2ccccc2)C3)c1 (some centres undefined),n,13µM,n,n,n,n
COc1cc(/C=N/n2c(C3CCCCC3)n[nH]c2=S)cc(Br)c1O,n,x,n,x,n,7.9µM
COc1ccc(/C=N/Nc2ncccc2[N+](=O)[O-])c(OC)c1,25.1µM,n,n,n,n,u
COc1ccc2c(c1)-c1nc(NC(=O)c3ccc(Cl)cc3)sc1CC2,x,u,x,u,x,n
O=C(N/N=C\c1c(O)ccc2ccccc12)c1ccc(O)cc1,n,x,n,x,n,n
COc1cccc(N2CCN(C3CC(=O)N(c4ccc(C)c(Cl)c4)C3=O)CC2)c1 (centres undefined),n,x,n,x,n,n
CC1=C(N2CC2)C(=O)C(CO)=C(N2CC2)C1=O,x,0.35µM,n,0.35µM,n,n
Cc1[nH]c2ccc(-c3n[nH]c(=S)n3-c3ccccc3)cc2c1C,u,n,n,n,n,u
COc1ccccc1C(=O)N[C@@H]1c2ccccc2C2(CCN(Cc3c(O)cccc3OC)CC2)[C@H]1O,x,u,x,n,x,x
O=C(N/N=C/c1ccccn1)c1cc(-c2ccc(Br)s2)[nH]n1,n,n,n,n,n,n
COc1ccc(-c2nc3c(C(=O)NCCN(C)C)cccc3c3ccccc23)cc1,x,u,n,n,n,n
COc1ccccc1C1CN(Cc2cccc(OCCO)c2)Cc2ccccc2O1 (centres undefined),x,n,x,n,x,x
Nc1cccc(-c2nc3ccc(N)cc3s2)c1,12.6µM,n,n,u,n,u
COC(=O)[C@@H]1CCCN1Cc1ccc2c(c1)CN(Cc1cccn1-c1ccc(Cl)cn1)CCO2,x,n,x,n,x,x
CCCOc1ccccc1C(=O)Nc1nc2c(s1)CCCC2,x,n,x,n,x,n

# Source: PubChem BioAssay (National Center for Advancing Translational Sciences (NCATS))
